Measurements: PubChem BioAssay AID588692 (Broad Institute, 2011)
Among all 360,000 compounds or so, about 830 (0.23%) were called active.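 How the source made its calls: active means mean luciferase reporter signal, scaled so untreated is 0 and the glycosylation-blocking control 100, at or above a set limit in every replicate; inconclusive means mean reaches the limit but not every replicate does; inactive means mean below the limit.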 What follows is part of a selection rich in actives, with near analogues and random picks from the rest.

Assay: increase of ERlucT glycosylation luciferase signal, primary screen, N-linked glycosylation inhibitor project, D54 ERlucT cells, luminescence, set 2 (AID 588692);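 further: luciferase carries N-glycosylation sites so blocking glycosylation raises the light; 0% = median of neutral control wells and 100% = median of 100 nM tunicamycin wells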
Conditions: 24 h, at 12.5 µM, hits give high values, percent of 100 nM tunicamycin response

Reporter increase, active:
NC(=O)CC(NC(=O)Cc1ccc(Br)cc1)c1ccc(NC2CC3CCC2C3)c([N+](=O)[O-])c1 (configuration not stated) 43%, O=C(NCc1ccc2c(c1)OCO2)c1cc([N+](=O)[O-])ccc1N1CCOCC1 25.7%, CN(C)S(=O)(=O)c1ccc(N2CCCC2)c(C(=O)Nc2cccc(F)c2)c1 48.8%, O=C(N/N=C/c1cccc(Br)c1)c1ccc(N2CCCC2=O)cc1 29.6%, O=C1c2cccc3c([N+](=O)[O-])ccc(c23)C(=O)N1CC1CCCO1 (configuration not stated) 29.4%, COc1ccc2c(c1)[C@H]1[C@H](CO2)[C@H](c2ccccc2)[C@]2(C)C(=O)Nc3cc(F)c(F)cc3C(=O)N12 42%, Cn1c(=O)n(C)c2cc(NS(=O)(=O)c3ccc(F)cc3)ccc21 27.7%, O=C(NCCCn1ccnc1)c1cc(-c2ccccc2)on1 86.5%

Reporter increase, inactive:
C/C(=N\NC(=O)OC(C)(C)C)c1ccc[nH]1 -4.4%, CCN(CC)CCNCC(=O)Nc1ccc(Oc2ccccc2)cc1 0.423%, Cn1c(CCN2CCN(c3ccccn3)CC2)nc2cc(NS(=O)(=O)c3ccc(F)cc3)ccc21 -5.5%, COc1cc(OC)c2c(-c3cccc(-c4cccc(N)c4)c3)cc(=O)oc2c1 4.55%, CC1CCCCN1C(=O)Cn1c(=O)oc2cc(S(=O)(=O)N3CCCCC3)ccc21 (configuration not stated) -0.145%, Cc1ccc(C(=O)Nc2ccc3c(c2)OCCO3)cc1S(=O)(=O)N1CCOCC1 -2.07%, O=[N+]([O-])c1cc(S(=O)(=O)Nc2cccc(Cl)c2)ccc1N=Nc1c(O)[nH]c2ccccc12 -5.47%, CCCn1nc(C(=O)Nc2ccc3nc(C)sc3c2)c2ccccc2c1=O -5.69%, COc1ccccc1-c1nnc2n1N=C(c1ccc(OC(F)F)c(OCC3CC3)c1)CS2 5.65%, Cc1ccc(OCC(=O)Nc2ccc(N3CCN(C(=O)c4ccco4)CC3)cc2)c(C)c1 -5.46%, C=CCC[C@@H](Cc1ccc(F)cc1)C(=O)OC[C@H](Cc1c[nH]c2ccccc12)NC(=O)[C@@H](CC=C)CC(=O)N(CCO)Cc1ccccc1 -0.357%, O=C(c1ccc(N2CCCC2=O)cc1)N1CCN(c2ccc(C(F)(F)F)cc2[N+](=O)[O-])CC1 -1.99%, O=C(CCN1C(=O)C2CCCCC2C1=O)Nc1ccc(OC(F)F)cc1 (configuration not stated) 0.177%, Cc1ccc2nc(-c3ccncc3)cc(C(=O)Nc3ccc(OC(F)F)cc3)c2c1 -8.25%, CC1CCN(c2ccc(-c3ccc(NC(=O)c4ccco4)cc3)nn2)CC1 -3.17%, CC(C)(Oc1ccc(C2CC2(Cl)Cl)cc1)C(=O)O (configuration not stated) 4.07%, CC(=O)Nc1ccc(SCC(=O)NC(=O)c2ccc(Cl)cc2)cc1 -6.32%, Cc1sc2c(c1C)c(=O)n(-c1ccccc1)c1nncn21 3.73%, Cc1cccc(NC(=O)C(C)N2C(=O)C3C4CC(C(Br)C4Br)C3C2=O)c1 (configuration not stated) 2.15%, O=C(CN1C(=O)NC2(CCc3ccccc32)C1=O)NC1CCCCC1 (configuration not stated) 3.09%, O=C1C(C=NCC2CCCO2)=C(O)c2ccccc21 (configuration not stated) -4.51%, CCC1=C(OC(=O)N(CC)CC)N2C(=O)OC(=NCCc3c[nH]c4ccccc34)[C@]2(C)[C@H]2C1=CC[C@H]1C(=O)N(CC)C(=O)[C@H]12 -4.07%, COCCNc1ncnc2c1ncn2[C@H]1CN(Cc2ccc(OC)cc2)C[C@@H](CO)O1 0.218%, COc1ccc(-c2c(C#N)cnc(C)c2C)c(O)c1OC 1.16%, Cc1ccc(C(=O)NCC(c2cccs2)N(C)C)cc1S(=O)(=O)N1CCOCC1 (configuration not stated) 0.45%, CC(=O)NC(c1ccccc1)c1nc(-c2ccccc2C)cs1 (configuration not stated) 11.9%, O=C1C2C3C=CC(C3)C2C(=O)N1c1ccc(S(=O)(=O)Nc2nccs2)cc1 (configuration not stated) -0.133%, CCOC(=O)[C@H]1[C@H]2COc3ccc(OC)cc3[C@@H]2N2C(=O)c3ccc(F)cc3NC(=O)[C@@]12C 7.58%, CCc1ccccc1NC(=O)Cc1cn(C)c2ccccc12 0.183%, Cn1c(=O)[nH]c2c(c(C(=O)O)nn2C)c1=O -0.816%, CCn1nc(C(=O)NNC(=O)C2CSC3(C)CCC(=O)N23)c2ccccc2c1=O (configuration not stated) -0.092%, COCOc1cccc(CN2CCC(C)(Oc3ccc(SC)cc3)C2)c1 (configuration not stated) -0.871%, Cc1ccccc1Nc1nc(N)nc(CN2CCN(c3ccccn3)CC2)n1 1.95%, OCc1ccc(-c2ccccc2)c(-c2ccccc2)c1 2.12%, COC(=O)c1ccc(COC(=O)C2CCN(S(=O)(=O)c3c(Cl)cccc3Cl)CC2)o1 0.74%, CC(CNS(=O)(=O)c1ccc(Br)cc1)CN(C)C (configuration not stated) 0.673%, O=C(O)CSCC(=O)Nc1ccc(C(F)(F)F)cc1 1.33%, CC1(C)O[C@@H]2[C@H](O1)[C@@H](COS(=O)(=O)O)O[C@H]2n1ccc(=O)[nH]c1=O 2.9%, O=C1[C@H]2[C@@H](c3ccc(F)cc3)N3C(=O)N(c4ccc(C(F)(F)F)cc4)C(=O)[C@@]3(Cc3ccccc3)[C@H]2C(=O)N1C1CCCCC1 -7.93%, CC(=O)Nc1ccc2nc(NC(=O)CS(=O)(=O)c3ccc(F)cc3)sc2c1 1.57%, COc1ccc(C(=O)NCC(c2ccco2)N2CCc3ccccc32)cc1OC (configuration not stated) 2.39%, C1CC1Cc1noc(CN2CCN(CC3CC3)CC2)n1 -0.901%, CCCNC(=O)C1(C)CCCN(C(=O)c2cccc(OC(C)=O)c2C)C1 (configuration not stated) -0.136%, COc1ccccc1CNC(=O)c1cc(-c2cc(F)ccc2OC)n[nH]1 0.448%, C/C(=N\OCC(=O)Nc1ccc(Br)cc1)c1cccs1 2.32%, CC(C)(C)N1C(=O)[C@H]2[C@@H](c3ccc(Br)cc3)N3C(=O)N(c4cccc(Cl)c4)C(=O)[C@@]3(C)[C@H]2C1=O -3.13%, CC(=O)NC(Cc1ccc(F)c(F)c1)C(=O)NC1CCN(c2nnnn2-c2ccccc2)CC1 (configuration not stated) 0.485%, CC1(C)Cc2c(cnn2-c2cccc(F)c2)C(NC(=O)c2cc[n+]([O-])cc2)C1 (configuration not stated) 1.53%, CCCNC(=O)C1(C)CCCN(C(=O)c2oc3ccccc3c2C)C1 (configuration not stated) -0.622%
